The first experiment deals with DDX49. In words: pooled miR-30 sensor sort-seq; sequence = guide strand. Particulars: shRNA.
Consider TTGATCTCACACTCTCTTCGCA, for which the sensor-assay potency score (higher = more potent) was -0.0453.
Turning to TTTGATCTCACACTCTCTTCGC, the sensor-assay potency score (higher = more potent) is -0.199.
The same measure, in the same setting: under TTGTGGTTGATGACCACCTGTA stands -0.316; under TTCTTCTTGATCTGCTCCTCGA, -0.688.
On the same count and under the same terms, under TTGATCTGCTCCTCGATGGCGT stands 0.0961; under TCATCCATCACCAGGAAGCGGA, -1.17; under TCTGTTGCGATCAGGATCCGGT, 0.242.
Still for that read-out and setting: under TCTTTCTGCTTCATCATGGAGT stands -0.0519; under TCGTACTGTGTCACCAGCGTGA, -0.48.
With TTGATGACCACCTGTACCGTAG, the sensor-assay potency score (higher = more potent) is -0.168.
The same measure, in the same setting: under TAGATGCTGGACTTGAACTTGG stands -0.112; under TGATCTCACACTCTCTTCGCAC, -1.01.

The next experiment deals with DEF6. Described as above. Particulars: shRNA.
For the sequence TTGTCCAGGATGTACTTGTTGA, the sensor-assay potency score (higher = more potent) was -0.794.
Same read-out and setting: under AAGAGCTCCAGGAACTGCCAGA stands -0.993.
Still for that read-out and setting: under TCAACTGCTTCAGCTTCTCTTC stands -0.841.
Also: reference of the scale not given here.
